Experimental data reported in PubChem BioAssay AID1159580 (chemical genetic matrix, 2015).
Where “and” joins values, the source holds several entries; their conditions need not be identical. Identical values can stand only once. Among all 5,500 compounds or so, about 2,000 (36%) were called active. Not shown: some 18% with an inconclusive outcome. Cut-off read from the data, not from the text of the source: active = normalized growth mostly below about 0.91 (no sharp cut-off); inconclusive = no clear call, values can overlap the other calls; inactive = mostly above about 0.92. The list shows a part of the results.

Assay: chemical genetic growth profiling, strain panel (AID 1159580);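 note: tested at 20 µM; growth read once vehicle control cultures reached saturation at 30 °C; 1 = growth at the plate median or of vehicle wells; lower values mean less growth of the strain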
Conditions: S. cerevisiae deletion strains, growth OD

Measured: normalized growth

Nc1c2ccccc2nc2ccccc12
active: locus YAL013W, strain DEP1, stronger effect = lower value 0.734 | locus YAL021C, strain ccr4, stronger effect = lower value 0.568 | locus YAL026C, strain drs2, stronger effect = lower value 0.675 | locus YAL030W, strain snc1, stronger effect = lower value 0.566 | locus YBL061C, strain skt5, stronger effect = lower value 0.754 | locus YBR009C, strain hhf1, stronger effect = lower value 0.378 | locus YBR023C, strain chs3, stronger effect = lower value 0.759 | locus YBR231C, strain swc5, stronger effect = lower value 0.61 | locus YBR279W, strain paf1, stronger effect = lower value 0.55 | locus YCL011C, strain gbp2, stronger effect = lower value 0.526 | locus YCL016C, strain dcc1, stronger effect = lower value 0.453 | locus YCL029C, strain bik1, stronger effect = lower value 0.412 | locus YCL061C, strain MRC1, stronger effect = lower value 0.801 | locus YCL069W, strain vba3, stronger effect = lower value 0.732 | locus YCR088W, strain abp1, stronger effect = lower value 0.737 | locus YDL005C, strain med2, stronger effect = lower value 0.781 | locus YDL035C, strain GPR1, stronger effect = lower value 0.478 | locus YDL040C, strain nat1, stronger effect = lower value 0.838 | locus YDL074C, strain BRE1, stronger effect = lower value 0.484 | locus YDL101C, strain DUN1, stronger effect = lower value 0.782 | locus YDL134C, strain PPH21, stronger effect = lower value 0.729 | locus YDL192W, strain arf1, stronger effect = lower value 0.622 | locus YDR001C, strain nth1, stronger effect = lower value 0.89 | locus YDR069C, strain doa4, stronger effect = lower value 0.5 | locus YDR101C, strain arx1, stronger effect = lower value 0.483 | locus YDR150W, strain NUM1, stronger effect = lower value 0.838 | locus YDR162C, strain NBP2, stronger effect = lower value 0.698 | locus YDR195W, strain ref2 1.23 [resistant] | locus YDR297W, strain sur2, stronger effect = lower value 0.662 | locus YDR318W, strain mcm21, stronger effect = lower value 0.565 | locus YDR335W, strain msn5, stronger effect = lower value 0.782 | locus YDR388W, stronger effect = lower value 0.481 | locus YDR502C, strain sam2, stronger effect = lower value 0.513 | locus YEL003W, strain gim4, stronger effect = lower value 0.679 | locus YEL037C, strain rad23, stronger effect = lower value 0.57 | locus YEL061C, strain CIN8 (second series), stronger effect = lower value 0.885 | locus YEL061C, strain CIN8, stronger effect = lower value 0.793 | locus YER015W, strain faa2, stronger effect = lower value 0.693 | locus YER016W, strain bim1, stronger effect = lower value 0.69 | locus YER111C, strain swi4, stronger effect = lower value 0.886 | locus YER167W, strain BCK2, stronger effect = lower value 0.614 | locus YFR010W, strain ubp6, stronger effect = lower value 0.615 | locus YGL078C, strain dbp3, stronger effect = lower value 0.681 | locus YGL086W, strain mad1, stronger effect = lower value 0.595 | locus YGL173C, strain kem1, stronger effect = lower value 0.567 | locus YGL227W, strain vid30, stronger effect = lower value 0.885 | locus YGL248W, strain PDE1, stronger effect = lower value 0.671 | locus YGL253W, strain hxk2, stronger effect = lower value 0.535 | locus YGR078C, strain PAC10, stronger effect = lower value 0.735 | locus YGR135W, strain pre9, stronger effect = lower value 0.709 | locus YGR229C, strain SMI1, stronger effect = lower value 0.694 | locus YGR252W, strain gcn5, stronger effect = lower value 0.544 | locus YHR013C, strain ard1, stronger effect = lower value 0.557 | locus YHR027C, strain rpn1, stronger effect = lower value 0.73 | locus YHR030C, strain SLT2, stronger effect = lower value 0.796 and 0.77 | locus YHR079C, strain IRE1 (second series), stronger effect = lower value 0.535 | locus YHR079C, strain IRE1, stronger effect = lower value 0.763 | locus YHR094C, strain hxt1, stronger effect = lower value 0.801 | locus YHR129C, strain ARP1, stronger effect = lower value 0.808 | locus YHR142W, strain chs7, stronger effect = lower value 0.706 | locus YHR200W, strain rpn10, stronger effect = lower value 0.674 | locus YIL066C, strain RNR3, stronger effect = lower value 0.737 | locus YIL125W, strain kgd1, stronger effect = lower value 0.803 | locus YIR030C, strain dcg1, stronger effect = lower value 0.59 | locus YJL092W, strain hpr5, stronger effect = lower value 0.659 | locus YJL095W, strain BCK1 (second series), stronger effect = lower value 0.684 | locus YJL095W, strain BCK1, stronger effect = lower value 0.563 and 0.76 | locus YJL115W, strain asf1, stronger effect = lower value 0.861 | locus YJL164C, strain tpk1, stronger effect = lower value 0.462 | locus YJL166W, strain qcr8, stronger effect = lower value 0.549 | locus YJL187C, strain SWE1 (second series), stronger effect = lower value 0.524 | locus YJR043C, strain POL32, stronger effect = lower value 0.717 | locus YJR066W, strain TOR1, stronger effect = lower value 0.744
inactive: locus YBR021W, strain FUR4, stronger effect = lower value 1.02 | locus YBR171W, strain sec66, stronger effect = lower value 1.09 | locus YBR229C, strain ROT2, stronger effect = lower value 1.01 | locus YDL185W, strain tfp1, stronger effect = lower value 1 | locus YDR137W, strain rgp1, stronger effect = lower value 0.983 | locus YDR159W, strain sac3, stronger effect = lower value 0.875 | locus YDR334W, strain swr1, stronger effect = lower value 0.93 | locus YDR392W, strain spt3, stronger effect = lower value 0.825 | locus YER110C, stronger effect = lower value 0.977 | locus YER155C, strain BEM2 (second series), stronger effect = lower value 0.913 | locus YER155C, strain BEM2, stronger effect = lower value 1.01 | locus YGL167C, strain pmr1, stronger effect = lower value 1.01 | locus YGL240W, strain doc1, stronger effect = lower value 0.914 | locus YIL073C, strain SPO22, stronger effect = lower value 0.681 | locus YJL129C, strain trk1, stronger effect = lower value 1.05 | locus YJL134W, strain LCB3, stronger effect = lower value 1.01 | locus YJL154C, strain vps35, stronger effect = lower value 0.993 | locus YJL168C, strain set2, stronger effect = lower value 0.972
